We go through 40 compounds from PubChem BioAssay (NCI).

Molecules are shown by their SMILES. This is part of a sample that, as a whole, favours compounds with a hit. Of some 83,000 tested, about 20% had one in any assay.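 A percent growth of 40 corresponds to 60% growth inhibition; 0 means no net growth; -100 means all cells died. Active threshold: below 10.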 Unmarked numbers belong to inactive results.

This assay concerns SK-MEL-5 melanoma. In words: NCI-60 one-dose screen, 48 h (100 = growth as untreated, 0 = no growth, -100 = all killed). The note with it: 10 µM unless noted. How it is done:
Growth inhibition of the SK-MEL-5 human tumor cell line is measured as a screen for anti-cancer activity. Cells are grown in 96 well plates and exposed to the test compound for 48 hours. Compounds are tested at a single concentration, which is 10^-5 M for most compounds. The reported endpoint is percent growth (GI% or GIPRCNT), where numbers from 0 - 100% represent growth inhibition, and numbers from -100% - 0 represent cell death. For example, a value of 40 represents 60% growth inhibition. A value of 0 means no net growth occurred over the course of the experiment. A value of -40 indicates 40% of cells at the beginning of the experiment died by the end of the experiment. A value of -100 means all cells are dead at the end of the experiment.
NCI-60 Human Tumor Cell Lines Screen was performed using the standard one-dose NCI protocol, which is described in more detail at https://dtp.cancer.gov/discovery_development/nci-60/default.htm.
Compounds with GIPRCNT values below 10 were considered active. Activity score was based on GIPRCNT using the following formula: […]
Score is 0 for GIPRCNT values of 100 or above, 50 for GIPRCNT values of 0, and 100 for GIPRCNT values of -100.
In the case of `S=C=Nc1ccc2ccccc2c1`, the growth was 106%.

Regarding `Nc1ncnc(Nc2ccccc2)n1`, the growth was 104%.

In the case of `C=CC1=NC(C)(C)CC(C)O1` (stereo not given), the growth was 105%.

For the compound `COc1ccc(C(=O)C(=O)c2ccccc2)cc1`, the growth is 90.7%.

On to `COc1cc(-c2ccc(NC(=O)CC(C)=O)c(OC)c2)ccc1NC(=O)CC(C)=O`, for which the growth was 98.1%.

Regarding `CC(C)c1ncc([N+](=O)[O-])n1C`, the growth is 114%.

In the case of `Cc1cc(Cc2ccccc2)c(O)c(Cc2ccccc2)c1`, the growth is 98.6%.

Turning to `Clc1ccc(-c2noc(/C=C\c3ccccc3)n2)cc1`, the growth was 97.6%.

`Cc1ccc(OC(=O)c2ccccc2)cc1`: the growth is 101%.

Consider `O=C(O)c1cc(I)ccc1O`, for which the growth is 103%.

`CCOS(=O)(=O)c1ccc([N+](=O)[O-])cc1`: the growth is 102%.

On to `Cc1ccc[n+](CCC(N)=O)c1`, for which the growth was 102%.

For the compound `O=C(O)Cc1ccccn1`, the growth is 104%.

As for `O=[N+]([O-])c1ccc2[nH]c(=S)n(/C=C(/c3ccc(Cl)cc3Cl)S(=O)(=O)Cc3ccc(Cl)cc3Cl)c2c1`, the growth is 101%.

As to `C=CC(C)C(C)(C)O` (stereo not given), the growth is 107%.

As for `Cn1c(=O)[nH]c2ccccc2c1=O`, the growth was 101%.

Regarding `NNc1ncnc2c1ncn2C1OC(CO)C(O)C1O` (stereo not given), the growth was 88.4%.

For the compound `Cn1c(=O)c2nc3c(=O)n(C)c(=O)n(C)c3nc2n(C)c1=O`, the growth was 106%.

For the compound `Oc1cc2ccccc2c(-c2c(O)c(O)cc3ccccc23)c1O`, the growth is 33.4%.

For the compound `N#C/C(=C\c1ccc(C#N)cc1)C(=O)c1ccccc1`, the growth was 106%.

As for `O=C(O)c1c[nH]c2ccccc2c1=O`, the growth is 101%.

Take `OCC1CCC(O)C(CO)N1` (stereo not given): the growth was 108%.

Regarding `CN=S(=O)(OCCCCCOS(=O)(=NC)c1ccc(C)cc1)c1ccc(C)cc1` (stereo not given), the growth is 93.8%.

With `O=[N+]([O-])c1c(Cl)ncnc1Cl`, the growth is 111%.

Regarding `CC(=O)O[C@H]1CC[C@]2(C)C3=C(C(=O)C[C@H]2C1(C)C)[C@]1(C)CC[C@H]([C@H](C)CCC(=O)O)[C@@]1(C)CC3=O`, the growth is 102%.

For the compound `CC(C)C1CCC(C)C(O)C1` (stereo not given), the growth was 105%.

With `S=C(NCc1ccccc1)N1CCC(CCCC2CCN(C(=S)NCc3ccccc3)CC2)CC1`, the growth is 58.8%.

With `O=c1nc(Nc2cccc(Cl)c2)oc2cc(Cl)oc(=O)c12`, the growth was 106%.

For `CCOC(=O)c1ccc(C(C)(C)C)cc1`, the growth was 105%.

In the case of `Nc1ncnc(Nc2ccc(C(F)(F)F)cc2)n1`, the growth is 99.6%.

For the compound `O=Cc1ccc(Cl)c(Cl)c1`, the growth was 110%.

As to `COc1ccc(Nc2cc(Cl)ccc2C(=O)O)cn1`, the growth is 114%.

As to `CCOc1ccncc1[N+](=O)[O-]`, the growth was 106%.

Turning to `CC(=O)Nc1ccc(C(=O)c2ccc(S(=O)(=O)Nc3ccccc3)cc2)cc1`, the growth is 89.8%.

As for `Cc1ccc(Cc2ccc(C)cc2)cc1`, the growth was 101%.

As to `C=CCc1cc(OC)c(O)c(OC)c1`, the growth is 99.8%.

For the compound `Cn1c(=O)c2[nH]c(CC(=O)O)nc2n(C)c1=O`, the growth was 106%.

In the case of `O=C1C=C[C@H](O)[C@@]2(CO)O[C@@H]12`, the growth was 100%.

On to `O=C(Oc1ccccc1Cl)c1ccc(Cl)cc1Cl`, for which the growth is 102%.

`CC(C)N(CCCC#N)C(C)C`: the growth was 103%.
